Source: paper PMC4336329 (PLoS ONE, 2015)
About 14,000 (4.5%) of roughly 310,000 compounds showed an effect of 50% or more. The effect is printed as a negative number. The list comes from a sample in which strong results are over-represented; it also holds similar structures and randomly drawn compounds.

biological target: human ether-à-go-go-related gene (hERG) potassium channel (human, UniProt Q12809); experiment: primary screen, population patch clamp on CHO cells stably expressing hERG; higher = less effect of the substance
Sequence (Q12809 whole entry, looked up): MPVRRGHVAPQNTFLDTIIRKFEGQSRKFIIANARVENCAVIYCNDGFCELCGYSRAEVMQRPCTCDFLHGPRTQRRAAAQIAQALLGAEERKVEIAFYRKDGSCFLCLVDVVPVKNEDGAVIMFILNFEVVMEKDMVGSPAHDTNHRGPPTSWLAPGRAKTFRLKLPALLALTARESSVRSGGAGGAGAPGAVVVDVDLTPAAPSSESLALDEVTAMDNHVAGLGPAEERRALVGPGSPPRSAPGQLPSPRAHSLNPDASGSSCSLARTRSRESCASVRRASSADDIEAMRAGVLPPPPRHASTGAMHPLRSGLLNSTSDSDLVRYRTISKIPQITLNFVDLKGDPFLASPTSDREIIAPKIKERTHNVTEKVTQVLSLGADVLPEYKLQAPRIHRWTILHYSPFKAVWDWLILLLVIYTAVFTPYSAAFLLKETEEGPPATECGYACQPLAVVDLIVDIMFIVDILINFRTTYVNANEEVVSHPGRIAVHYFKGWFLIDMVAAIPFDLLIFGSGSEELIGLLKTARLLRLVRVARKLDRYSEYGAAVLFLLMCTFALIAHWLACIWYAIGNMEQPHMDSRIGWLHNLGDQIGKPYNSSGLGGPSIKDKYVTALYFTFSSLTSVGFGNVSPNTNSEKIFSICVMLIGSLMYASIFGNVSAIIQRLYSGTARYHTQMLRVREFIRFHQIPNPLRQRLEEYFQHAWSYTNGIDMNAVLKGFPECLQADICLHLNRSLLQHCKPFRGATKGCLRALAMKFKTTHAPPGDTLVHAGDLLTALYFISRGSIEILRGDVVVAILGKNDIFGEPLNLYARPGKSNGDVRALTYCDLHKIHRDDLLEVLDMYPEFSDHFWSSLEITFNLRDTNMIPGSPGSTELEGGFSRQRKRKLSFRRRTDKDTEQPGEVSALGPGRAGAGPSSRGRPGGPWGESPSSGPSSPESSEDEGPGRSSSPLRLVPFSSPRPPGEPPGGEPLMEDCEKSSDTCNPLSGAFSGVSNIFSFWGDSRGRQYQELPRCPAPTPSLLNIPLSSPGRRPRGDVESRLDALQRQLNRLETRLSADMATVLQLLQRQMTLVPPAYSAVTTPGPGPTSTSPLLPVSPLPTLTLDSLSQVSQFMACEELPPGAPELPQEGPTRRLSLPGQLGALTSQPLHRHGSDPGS
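Further: peak tail current of the secondary pulse compared with the same well before compound.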

Going from CCCCn1c(O)c(/C=C/C=C/C=Nc2ccccc2)sc1=S to Cn1c(=O)c2c(nc(Br)n2CCCc2ccccc2)n(C)c1=O, the “hERG current change (%, negative = inhibition) at 10uM” value falls from 31% to -9.05%.

First: O=C(Nc1ccc(Cl)c(C(F)(F)F)c1)C(=O)N1CCCCC1
Second: O=C(NCCN1CCCCC1)Nc1ccc([N+](=O)[O-])cc1
The “hERG current change (%, negative = inhibition) at 10uM” value of the first is higher: -1.61% for the first, -41.4% for the second.

First: CC(Oc1ccc(Br)cc1)C(=O)NCC(C)(C)N1CCOCC1 (centres unmarked)
Second: COC(=O)c1ccc(N2CCOCC2)c(F)c1
The “hERG current change (%, negative = inhibition) at 10uM” value of the first is lower: -26% for the first, 9.09% for the second.

Compared with COC(=O)c1ccccc1NC(=O)c1ccc(COc2ccc(C)c(C)c2)o1, CCOC(=O)c1nc(Nc2ccc(C(=O)OC)cc2)c2ccccc2n1 is lower in “hERG current change (%, negative = inhibition) at 10uM” value: 11.9% for the first, 0.323% for the second.

Compared with COC(=O)C1=C(c2c(C)noc2C)C[C@@H]2CC[C@H]1N2C(=O)NCCO, COC(=O)C1=C(C)OC(N)=C(C#N)C1c1cc(OC)c(OCC(N)=O)cc1Cl (centres unmarked) is lower in “hERG current change (%, negative = inhibition) at 10uM” value: 20% for the first, -10% for the second.

Compared with Cc1nnc(N/N=C/C2CC=CCC2)[nH]c1=O (centres unmarked), Cc1ccn2c(=O)nc(SCC(=O)N3CCC(C)CC3)nc2c1 is lower in “hERG current change (%, negative = inhibition) at 10uM” value: 7.06% for the first, -18.4% for the second.

First: CC(C)C(NS(=O)(=O)c1cccc2nsnc12)C(=O)NCc1ccc2c(c1)OCO2 (centres unmarked)
Second: O=C(NCc1ccc2c(c1)OCO2)C1CC(c2ccc(Cl)c(Cl)c2)=NO1 (centres unmarked)
The “hERG current change (%, negative = inhibition) at 10uM” value of the first is lower: -18.7% for the first, 15% for the second.

Compared with Cc1c(NC(=O)C(C)OC(=O)CNC(=O)c2ccc(C(C)(C)C)cc2)c(=O)n(-c2ccccc2)n1C (centres unmarked), O=C(Nc1ccc2c(c1)C(=O)OC2)c1ccc(C(F)(F)F)cc1 is higher in “hERG current change (%, negative = inhibition) at 10uM” value: 13.2% for the first, 17.3% for the second.

Going from Cc1cc(C)n(-c2ccc(NC(=O)C3CCN(Cc4ccc(C)o4)CC3)cc2)n1 to Cn1c(=O)oc2cc(S(=O)(=O)N3CCC(C(=O)NCc4ccccc4)CC3)ccc21, the “hERG current change (%, negative = inhibition) at 10uM” value rises from -16.6% to -6.54%.

First: COC(=O)CSc1nsc(SCC(=O)OC)c1C#N
Second: CCOC(=O)CSc1nsc(SCC(=O)OCC)c1C#N
The “hERG current change (%, negative = inhibition) at 10uM” value of the first is higher: 5.34% for the first, -55.7% for the second.

Going from CCOC(=O)CSc1nc(-c2ccncc2)ccc1C#N to CCOC(=O)CC(=O)CSc1nc(-c2cccnc2)ccc1C#N, the “hERG current change (%, negative = inhibition) at 10uM” value rises from -61.6% to 17.5%.

Compared with CC(=O)CSc1nsc(SCC(C)=O)c1C#N, CCOC(=O)CSc1nc(-c2ccc3c(c2)OCO3)ccc1C#N is lower in “hERG current change (%, negative = inhibition) at 10uM” value: 17.2% for the first, 7.3% for the second.

First: CC1CCc2c(sc3nc4n(c(=O)c23)CCS4)C1 (centres unmarked)
Second: Cc1cccn2c(=O)nc(SCC(=O)N3CCC(C)CC3)nc12
The “hERG current change (%, negative = inhibition) at 10uM” value of the first is higher: -10.3% for the first, -39.5% for the second.

First: COc1ccc(-c2nc3ccccc3n2OCC(=O)O)cc1
Second: COc1ccc(-c2nc(CS(=O)CC(=O)NCc3ccccn3)c(C)o2)cc1 (centres unmarked)
The “hERG current change (%, negative = inhibition) at 10uM” value of the first is higher: 18.5% for the first, 6.44% for the second.

First: CCCCCC(=O)NC(=S)Nc1ccc(NC(=O)c2ccco2)cc1
Second: CCc1ccc(NC(=O)CN2CCc3ccccc3C2)cc1
The “hERG current change (%, negative = inhibition) at 10uM” value of the first is higher: 2.58% for the first, -34.2% for the second.

First: CC1(C)Cc2c(sc(NC(=O)c3ccc(Br)o3)c2C#N)CO1
Second: Cn1c(N2CCOCC2)c(C#N)c2ccccc21
The “hERG current change (%, negative = inhibition) at 10uM” value of the first is higher: 16.6% for the first, -3.19% for the second.

Compared with Clc1ccccc1Cc1noc(CN2CCCCC2CCc2ccccn2)n1 (centres unmarked), Fc1cccc(Cc2noc(CN3CCCCC3CCc3ccccn3)n2)c1 (centres unmarked) is higher in “hERG current change (%, negative = inhibition) at 10uM” value: -29.4% for the first, 0.789% for the second.

Compared with COc1ccc(-c2nc(CN3CCCCC3CCc3ccccn3)c(C)o2)cc1 (centres unmarked), Cc1oc(-c2cccc(F)c2)nc1CN1CCCCC1CCc1ccccn1 (centres unmarked) is lower in “hERG current change (%, negative = inhibition) at 10uM” value: -90.7% for the first, -91.5% for the second.

First: COc1ccc(-c2nc(CN3CCCCC3c3cccnc3)c(C)o2)c(F)c1 (centres unmarked)
Second: Cc1oc(-c2cccc3ccccc23)nc1CN1CCC[C@H]1CO
The “hERG current change (%, negative = inhibition) at 10uM” value of the first is lower: -35.9% for the first, -12.2% for the second.

Going from Cn1ccnc1C1CCCCN1Cc1nc(-c2ccc3c(c2)OCO3)no1 (centres unmarked) to c1ccc(CCC2CCCCN2Cc2nc(-c3ccc4c(c3)OCO4)no2)nc1 (centres unmarked), the “hERG current change (%, negative = inhibition) at 10uM” value falls from -7.65% to -55.7%.

Going from Cc1cccc(C2Nc3ccccc3C(=O)N2c2ccccc2)n1 (centres unmarked) to O=C(CSc1nc(=O)n2ccccc2n1)N1CCN(c2ccccc2)CC1, the “hERG current change (%, negative = inhibition) at 10uM” value falls from 4.41% to -27.7%.

Compared with Cc1nn(C(C)c2n[nH]c(=S)n2-c2ccc(F)cc2)c(C)c1[N+](=O)[O-] (centres unmarked), COc1ccc(OC)c(S(=O)(=O)ON2C(=O)c3ccccc3C2=O)c1 is lower in “hERG current change (%, negative = inhibition) at 10uM” value: 13.3% for the first, 6.82% for the second.

Going from COc1ccc(CN2CCNC(=O)C2CC(=O)NCCCn2nnc3ccccc32)cc1C (centres unmarked) to COc1ccc(OC)c(N(CC(=O)NCCSCc2ccco2)S(=O)(=O)c2ccccc2)c1, the “hERG current change (%, negative = inhibition) at 10uM” value falls from -2.87% to -69.2%.

Compared with O=C(NCCN1CCc2ccccc2C1)Nc1ccc(F)cc1, CCc1ccc(NC(=O)NCCN2CCc3ccccc3C2)cc1 is lower in “hERG current change (%, negative = inhibition) at 10uM” value: -37.5% for the first, -54.7% for the second.

First: CN1CCN(CCNC(=O)Nc2ccc([N+](=O)[O-])cc2)CC1
Second: O=C(NCCN1CCc2ccccc2C1)Nc1ccc([N+](=O)[O-])cc1
The “hERG current change (%, negative = inhibition) at 10uM” value of the first is higher: -25.7% for the first, -70.1% for the second.

Compared with CCCCSCCCNC(=S)Nc1ccccc1C, COc1ccccc1N(CC(=O)NCCSCc1ccco1)S(=O)(=O)c1ccccc1 is lower in “hERG current change (%, negative = inhibition) at 10uM” value: 5.08% for the first, -26.6% for the second.

First: COc1ccc(OC)c(N(CC(=O)NC2CC3CCC2C3)S(=O)(=O)c2ccccc2)c1 (centres unmarked)
Second: COc1ccc(Cl)cc1N(CC(=O)NC1CC2CCC1C2)S(=O)(=O)c1ccccc1 (centres unmarked)
The “hERG current change (%, negative = inhibition) at 10uM” value of the first is lower: -59.7% for the first, -31.5% for the second.

First: COc1ccc(N(CC(=O)NCCSCc2ccco2)S(=O)(=O)c2ccc(C)cc2)cc1
Second: Cc1ccc(N(CC(=O)NCCSCc2ccco2)S(=O)(=O)c2ccc(C)cc2)cc1
The “hERG current change (%, negative = inhibition) at 10uM” value of the first is higher: -17.9% for the first, -69.7% for the second.

Compared with Cc1ccc(S(=O)(=O)N(CC(=O)NCCSCc2ccco2)c2ccc(F)cc2)cc1, COc1ccc(OC)c(N(CC(=O)NCCSCc2ccco2)S(=O)(=O)c2ccc(OC)c(OC)c2)c1 is higher in “hERG current change (%, negative = inhibition) at 10uM” value: -28.3% for the first, -22.6% for the second.

First: COc1ccc(S(=O)(=O)N(CC(=O)NC2CC3CCC2C3)c2ccccc2OC)cc1 (centres unmarked)
Second: O=C(NCc1nc2ccccc2[nH]1)c1cccc(S(=O)(=O)N2CCCCC2)c1
The “hERG current change (%, negative = inhibition) at 10uM” value of the first is lower: -25% for the first, 13.9% for the second.

Going from COc1ccc(Cl)cc1S(=O)(=O)N1CCC(C(=O)NC2CCCC2)CC1 to CCOC(=O)/C(C#N)=C/c1ccc(N2CCCCC2)cc1, the “hERG current change (%, negative = inhibition) at 10uM” value falls from -21.2% to -60.9%.

Compared with COC(=O)[C@H]1C[C@@H]1[C@H](NC(=O)c1cc(C)on1)c1ccccc1, Cc1ccn2c(=O)nc(SCC(=O)N3CCC(Cc4ccccc4)CC3)nc2c1 is lower in “hERG current change (%, negative = inhibition) at 10uM” value: 10.3% for the first, -55.6% for the second.

First: Cc1cc(NC(=O)CSCC(=O)N2CCN(c3cccc(C(F)(F)F)c3)CC2)no1
Second: Cc1ccn2c(=O)nc(SCC(=O)N3CCN(c4ccccc4)CC3)nc2c1
The “hERG current change (%, negative = inhibition) at 10uM” value of the first is higher: -11.3% for the first, -28.6% for the second.

Going from COCCN(C(=O)/C=C/c1ccccc1)c1nnc(-c2cccnc2)s1 to Cc1cccn2c(=O)nc(SCC(=O)N3CCC(Cc4ccccc4)CC3)nc12, the “hERG current change (%, negative = inhibition) at 10uM” value falls from -9.61% to -78.9%.

First: CCOC(=O)/C(C#N)=C/c1ccc(N2CCN(C)CC2)cc1
Second: CCOC(=O)/C(C#N)=C\c1ccc(N2CCN(C)CC2)cc1
The “hERG current change (%, negative = inhibition) at 10uM” value of the first is higher: -27.8% for the first, -38.2% for the second.

First: Cn1ncc(C(=O)Nc2ccc(OC(F)(F)F)cc2)c1-n1cccc1
Second: O=C(CCn1cccc1)Nc1ccc(OC(F)(F)F)cc1
The “hERG current change (%, negative = inhibition) at 10uM” value of the first is lower: -81.3% for the first, 2.32% for the second.

Compared with Cn1ncc(Br)c1NC(=O)Nc1ccc(OC(F)(F)F)cc1, O=C(CSc1nc2c(c(C(F)(F)F)n1)CCc1ccccc1-2)NCc1ccco1 is lower in “hERG current change (%, negative = inhibition) at 10uM” value: 8.82% for the first, 2.99% for the second.

Compared with O=c1[nH]c2ccccc2nc1/C=C(\O)c1cccs1, O=C(CSc1nc(=O)n2ccccc2n1)N1CCCc2ccccc21 is lower in “hERG current change (%, negative = inhibition) at 10uM” value: 19.5% for the first, -16.8% for the second.

Going from CCCCN(CC)S(=O)(=O)c1ccc2c(c1)CCCN2C(C)=O to CCCN(CCC)S(=O)(=O)c1ccc2c(c1)CCCN2C(C)=O, the “hERG current change (%, negative = inhibition) at 10uM” value falls from -43.3% to -47.2%.

Compared with CC(=O)N1CCCc2cc(S(=O)(=O)N(CC(C)C)CC(C)C)ccc21, Cc1ccc2nc(SCC(=O)N3CCC(C)CC3)nc(=O)n2c1 is higher in “hERG current change (%, negative = inhibition) at 10uM” value: -50.4% for the first, -9.74% for the second.

Going from CC(C)(C)NC(=O)Cn1nnc(-c2ccc(Cl)cc2)n1 to CC(=O)c1c(C)n(CCc2ccc(Cl)cc2)c2ccc(O)cc12, the “hERG current change (%, negative = inhibition) at 10uM” value rises from 2.32% to 20.8%.

First: Cc1ccc2nc(SCC(=O)N3CCC(Cc4ccccc4)CC3)nc(=O)n2c1
Second: O=C(CSc1nc(=O)n2ccccc2n1)N1CCC(Cc2ccccc2)CC1
The “hERG current change (%, negative = inhibition) at 10uM” value of the first is lower: -65% for the first, -58.1% for the second.

First: Cc1ccc2nc(SCC(=O)N3CCN(c4ccccc4)CC3)nc(=O)n2c1
Second: CC1CCN(C(=O)CSc2nc(=O)n3ccccc3n2)CC1
The “hERG current change (%, negative = inhibition) at 10uM” value of the first is lower: -47.5% for the first, 8.67% for the second.

Going from Cc1cccn2c(=O)nc(SCC(=O)N3CCCCC3)nc12 to N/C(=N\OC(=O)Cc1ccc([N+](=O)[O-])cc1)c1ccc([N+](=O)[O-])cc1, the “hERG current change (%, negative = inhibition) at 10uM” value falls from -18.6% to -24.4%.

COC1(OC)N=C(N)C2(C#N)C(c3ccccc3)NC(C)=CC12C#N (centres unmarked) was tested, and the “hERG current change (%, negative = inhibition) at 10uM” value was 2.16%.
